Laboratory results reported in PubChem BioAssay AID1159580 (chemical genetic matrix, 2015).
Hit rate of the full screen: of about 5,500 compounds, about 2,000 (36%) were called active. Inconclusive results (about 18%) are left out. Cut-off read from the data, not from the text of the source: active = normalized growth mostly below about 0.91 (no sharp cut-off); inconclusive = no clear call, values can overlap the other calls; inactive = mostly above about 0.92. The list shows a part of the results.

Assay: chemical genetic growth profiling, strain panel (AID 1159580);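 note: tested at 20 µM; growth read once vehicle control cultures reached saturation at 30 °C; 1 = growth at the plate median or of vehicle wells; lower values mean less growth of the strain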
Conditions: S. cerevisiae deletion strains, growth OD

Measured: normalized growth

C=C(NC(=O)C(=C)NC(=O)c1csc(C2=NC3c4csc(n4)C4NC(=O)c5csc(n5)C(C(C)(O)C(C)O)NC(=O)C5CSC(=N5)C(=CC)NC(=O)C(C(C)O)NC(=O)c5csc(n5)C3(CC2)NC(=O)C(C)NC(=O)C(=C)NC(=O)C(C)NC(=O)C(C(C)CC)NC2C=Cc3c(C(C)O)cc(nc3C2O)C(=O)OC4C)n1)C(N)=O (stereo not given)
inactive: locus YAL021C, strain ccr4, active compounds read low 1.01 | locus YAL026C, strain drs2, active compounds read low 1.01 | locus YAL030W, strain snc1, active compounds read low 1.01 | locus YBL061C, strain skt5, active compounds read low 1 | locus YBR009C, strain hhf1, active compounds read low 1 | locus YBR023C, strain chs3, active compounds read low 1.01 | locus YBR171W, strain sec66, active compounds read low 1.02 | locus YBR231C, strain swc5, active compounds read low 1.01 | locus YBR279W, strain paf1, active compounds read low 0.986 | locus YCL011C, strain gbp2, active compounds read low 1 | locus YCL016C, strain dcc1, active compounds read low 1.02 | locus YCL061C, strain MRC1, active compounds read low 1.01 | locus YCL069W, strain vba3, active compounds read low 1.01 | locus YCR088W, strain abp1, active compounds read low 1.02 | locus YDL005C, strain med2, active compounds read low 0.993 | locus YDL040C, strain nat1, active compounds read low 0.993 | locus YDR001C, strain nth1, active compounds read low 1.01 | locus YDR069C, strain doa4, active compounds read low 1.01 | locus YDR137W, strain rgp1, active compounds read low 1.04 | locus YDR159W, strain sac3, active compounds read low 1 | locus YDR195W, strain ref2 1.01 | locus YDR297W, strain sur2, active compounds read low 1 | locus YDR334W, strain swr1, active compounds read low 1.02 | locus YDR335W, strain msn5, active compounds read low 0.991 | locus YDR392W, strain spt3, active compounds read low 1.01 | locus YEL003W, strain gim4, active compounds read low 1.01 | locus YEL037C, strain rad23, active compounds read low 1 | locus YEL061C, strain CIN8 (second series), active compounds read low 1.02 | locus YER015W, strain faa2, active compounds read low 0.993 | locus YER016W, strain bim1, active compounds read low 1 | locus YER111C, strain swi4, active compounds read low 1.03 | locus YER155C, strain BEM2 (second series), active compounds read low 1.06 | locus YFR010W, strain ubp6, active compounds read low 1.01 | locus YGL167C, strain pmr1, active compounds read low 1.01 | locus YGL173C, strain kem1, active compounds read low 1.01 | locus YGL227W, strain vid30, active compounds read low 0.989 | locus YGL240W, strain doc1, active compounds read low 1.01 | locus YGL253W, strain hxk2, active compounds read low 1.01 | locus YHR013C, strain ard1, active compounds read low 1.03 | locus YHR027C, strain rpn1, active compounds read low 1.01 | locus YHR030C, strain SLT2, active compounds read low 0.979 | locus YHR079C, strain IRE1, active compounds read low 0.99 | locus YHR142W, strain chs7, active compounds read low 1.03 | locus YJL092W, strain hpr5, active compounds read low 1.01 | locus YJL095W, strain BCK1 (second series), active compounds read low 1.01 | locus YJL095W, strain BCK1, active compounds read low 0.981 | locus YJL115W, strain asf1, active compounds read low 1.01 | locus YJL129C, strain trk1, active compounds read low 1 | locus YJL154C, strain vps35, active compounds read low 1.02 | locus YJL164C, strain tpk1, active compounds read low 1.01 | locus YJL166W, strain qcr8, active compounds read low 1.02 | locus YJL187C, strain SWE1, active compounds read low 1.01 | locus YJR066W, strain TOR1, active compounds read low 0.968 | locus YKL160W, strain elf1, active compounds read low 1.02 | locus YKR026C, strain gcn3, active compounds read low 0.997 | locus YKR091W, strain srl3, active compounds read low 0.984 | locus YLL001W, strain dnm1, active compounds read low 1.02 | locus YLL026W, active compounds read low 0.995 | locus YLL041C, strain sdh2, active compounds read low 1.01 | locus YLR027C, strain aat2, active compounds read low 0.999 | locus YLR113W, strain HOG1, active compounds read low 0.987 | locus YLR221C, strain rsa3, active compounds read low 0.994 | locus YLR258W, strain gsy2, active compounds read low 1.02 | locus YLR262C, strain YPT6 (second series), active compounds read low 1.04 | locus YLR320W, strain mms22, active compounds read low 1.02 | locus YLR342W, strain FKS1, active compounds read low 1.02 | locus YLR357W, strain rsc2, active compounds read low 0.969 | locus YLR370C, strain arc18, active compounds read low 1 | locus YLR384C, strain iki3, active compounds read low 1.01 | locus YML120C, strain ndi1, active compounds read low 1 | locus YMR058W, strain fet3, active compounds read low 1 | locus YMR125W, strain sto1, active compounds read low 1.01 | locus YMR129W, active compounds read low 0.999 | locus YMR205C, strain PFK2, active compounds read low 1.01 | locus YMR231W, strain pep5, active compounds read low 0.983 | locus YNL071W, strain lat1, active compounds read low 1.01 | locus YNL183C, strain NPR1, active compounds read low 0.971 | locus YNL209W, strain ssb2, active compounds read low 1 | locus YNL248C, strain rpa49, active compounds read low 0.994 | locus YNL322C, strain KRE1 (second series), active compounds read low 1.02 | locus YNR049C, strain mso1, active compounds read low 1.01 | locus YOR001W, strain rrp6, active compounds read low 1.02 | locus YOR070C, strain gyp1, active compounds read low 1.01 | locus YOR080W, strain dia2, active compounds read low 1.02 | locus YOR083W, strain WHI5, active compounds read low 1.01 | locus YOR106W, strain vam3, active compounds read low 1.03 | locus YOR231W, strain MKK1, active compounds read low 0.981 | locus YOR265W, strain rbl2, active compounds read low 1.02 | locus YOR270C, strain vph1, active compounds read low 1 | locus YOR290C, strain snf2, active compounds read low 1.01 | locus YPL051W, strain arl3, active compounds read low 1.01 | locus YPL078C, strain atp4, active compounds read low 1.01 | locus YPL106C, strain sse1, active compounds read low 0.982 | locus YPL240C, strain hsp82, active compounds read low 0.997 | locus YPL256C, strain CLN2, active compounds read low 0.979
